High-throughput results: PubChem BioAssay, several laboratories
HER2 expr 66K = Her2 kinase expression inhibition. P04626. SKBR-3 HER2 protein level, AlphaScreen, 18-24 h; hits give low values. HER2 level % of control, % at 10 µM. 65,000 compounds, 0.69% hits. AID 645;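 active = HER2 level under 5% of the carrier-only control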;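 also: 100% = DMSO carrier and 0% = 500 nM PU-H71 HSP90 inhibitor; lower value means stronger loss of Her2 protein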
5HT1a antag = blocks the human serotonin 5-HT1a receptor. inhibition, % at 10 µM. CHO 5-HT1a Ga15 NFAT-bla reporter, antagonist mode. 62,000 compounds, 0.68% hits. P08908. AID 612;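 active = inhibition above the mean of all tested compounds plus 3 SD, cut at about 43% in these data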;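 also: receptor stimulated by 5-CT agonist at 100 nM near EC80; beta-lactamase reporter measured by ratiometric fluorescence of a cleavable substrate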
Target sequence (P08908 whole entry, looked up): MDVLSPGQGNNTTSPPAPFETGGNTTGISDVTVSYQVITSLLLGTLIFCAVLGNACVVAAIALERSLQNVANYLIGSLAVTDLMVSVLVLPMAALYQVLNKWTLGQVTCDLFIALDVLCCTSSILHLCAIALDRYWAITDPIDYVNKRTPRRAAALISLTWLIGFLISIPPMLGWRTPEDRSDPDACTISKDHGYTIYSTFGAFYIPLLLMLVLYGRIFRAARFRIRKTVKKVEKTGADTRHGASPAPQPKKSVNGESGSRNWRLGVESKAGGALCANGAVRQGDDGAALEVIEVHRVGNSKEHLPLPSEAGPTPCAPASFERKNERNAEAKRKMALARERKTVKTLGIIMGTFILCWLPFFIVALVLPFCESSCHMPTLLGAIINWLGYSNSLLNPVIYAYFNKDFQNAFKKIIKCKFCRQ
HTR1E antagonist = 5-HT1E (human) receptor antagonism; P28566; AID 571; CHO 5-HT1E Ga15 NFAT-bla reporter, FRET, antagonist; 65,000 compounds, 0.99% hits; inhibition, % at 6 µM;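 active = inhibition above a set limit, the mean inhibition across every tested compound plus 3 SD, cut at about 29% in these data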;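 also: signal is the 460 over 535 nm emission ratio of beta-lactamase substrate; 0% = agonist plus DMSO wells and 100% = wells without agonist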
5HT1E ag = agonists of human 5-HT1E serotonin receptor. P28566. CHO 5-HT1E Ga15 NFAT-bla reporter, FRET; 0% DMSO wells, 100% control agonist wells. activation, % at 6 µM. 65,000 compounds, 0.69% hits. AID 574;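 active = activation above a set limit, the screen-wide mean activation plus 3 SD, cut at about 8.5% in these data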;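 also: 100% = positive control agonist at 1 µM giving full maximal response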
HTR1A agonist = activates the human 5-HT1a serotonin receptor | activation, % at 10 µM | 65,000 compounds, 0.56% hits | CHO 5-HT1a Ga15 NFAT-bla reporter, FRET ratio; 0% basal, 100% maximal reference agonist;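 active = activation above the screen-wide mean activation plus 3 SD, cut at about 19% in these data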;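 also: 0% = DMSO wells and 100% = 5-CT at EC100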
An asterisk follows results filed as active; / = no result given. This is a sample that favours compounds with a hit; in the whole collection about 3% have one here.

SMILES	HER2 expr 66K	5HT1a antag	HTR1E antagonist	5HT1E ag	HTR1A agonist
COc1cc(CN2CCC(C(=O)N3CCCC(C)C3)CC2)cc(Br)c1O (configuration not stated)	67	-5	0	-1	-3
CN(C)CCNS(=O)(=O)c1ccc(Cl)cc1	89	-4	-1	0	0
COCCOC(=O)c1[nH]c2c(c1C)C(=O)CC(c1ccc(F)cc1)C2 (configuration not stated)	49	8	-7	0	-2
CC1=C(C#N)C(NC(=O)c2ccco2)(C(F)(F)F)C(=O)N1 (configuration not stated)	105	-6	15	12*	0
COC(=O)c1ccc(C2CC(=O)Nc3cc(OC)c(OC)c(OC)c32)cc1 (configuration not stated)	101	0	-6	0	0
CCOc1ccc2nc(NC(=O)C3CCCN(S(=O)(=O)c4cccs4)C3)sc2c1 (configuration not stated)	80	-11	-7	0	-5
CCOP(=O)(c1ccc(N(C)C)cc1)C(O)c1c(Cl)cccc1Cl (configuration not stated)	-16*	0	0	0	-2
COc1cc(NC(=O)CSc2nnc(C)s2)cc(OC)c1	98	-6	2	0	-2
O=C(CCCN1CCC(O)(c2ccc(Cl)cc2)CC1)c1ccc(F)cc1	97	/	-4	0	/
CC1CCN(C(=O)CN2C(=O)c3ccccc3S2(=O)=O)CC1	134	0	-7	-1	38*
O=C(c1ccco1)N1CCN(/C(=N/S(=O)(=O)c2cccs2)c2ccccc2Cl)CC1	124	-10	-13	0	29*
Cc1cccc(N2CCN(C(=O)C3CCCN(S(=O)(=O)c4cccc5cccnc45)C3)CC2)c1C (configuration not stated)	57	6	0	18*	5
COCCOC(=O)c1[nH]c2c(c1C)C(=O)CC(c1ccccc1)C2 (configuration not stated)	54	36	67*	-1	1
CC(=O)Nc1ccc(S(=O)(=O)N2CCN(c3nc(NC4CCCC4)c4ccccc4n3)CC2)cc1	-9.2*	-15	-10	0	2
CCc1nnc(NC(=O)CCN2C(=O)c3ccccc3C2=O)s1	153	4	-6	16*	3
COc1cccc(C(=O)Nc2cc(C)c3c(=O)oc4ccccc4c3n2)c1	89	-12	2	-1	25*
COCCn1c(Cc2ccccc2)nnc1SCC(=O)N(C)C	-19*	-4	7	-1	-4
CCOC(=O)N1CCN(c2ccc3nnnn3n2)CC1	101	8	2	0	-2
Cc1cc(C)cc(N(CC(=O)NCc2cccnc2)S(C)(=O)=O)c1	111	-8	0	17*	0
Cc1ccc(Cn2nnnc2CN2CCC(O)(c3ccccc3F)CC2)cc1	67	15	14	-1	-2
COc1ccc(NC(=O)c2cc3cc(OC)ccc3oc2=N)cc1	78	0	-11	-1	-6
COc1ccccc1-n1nnnc1SCc1ccccc1	54	10	12	-1	0
COC(=O)c1cc2c(=O)n3ccccc3nc2n(C(C)C)c1=N	81	-10	0	4	16
CCN(CC(=O)NC1CCCCCC1)S(=O)(=O)c1ccccc1	-28*	5	-5	-1	-1
Cc1ccc(CCN2CC(C(=O)NCCCN3CCCCCC3)CC2=O)cc1 (configuration not stated)	96	-2	-10	-1	-1
SMILES	HER2 expr 66K	5HT1a antag	HTR1E antagonist	5HT1E ag	HTR1A agonist
COc1ccc2cc3cc(C(=O)NCCN4CCN(c5ccccc5F)CC4)oc3nc2c1	80	71*	3	17*	5
Cc1nn(-c2cccc(Cl)c2)c2c1C(c1ccncc1)C(C#N)=C(N)O2 (configuration not stated)	78	/	11	-1	1
CC(C)(C)c1csc(NC(=O)c2ccc(Cl)s2)n1	56	35	19	-1	-1
Cc1ccc(-c2nnn(CC(=O)N(c3ccc(F)cc3)C(C(=O)NC3CCCC3)c3ccco3)n2)o1 (configuration not stated)	104	16	16	0	0
CCOC(=O)N1CCC(N2C(=O)c3ccccc3C2Nc2ccc(Cl)cn2)CC1 (configuration not stated)	94	-72	-5	1	-1
COC(=O)c1[nH]c2c(c1C)C(=O)CC(c1cccs1)C2 (configuration not stated)	62	39	57*	0	-4
COc1ccccc1Nc1nc(C2(C)CCC(=O)O2)cs1 (configuration not stated)	92	21	1	-2	0
O=C(c1cccc(OC(F)F)c1)N1CCN(c2ncccn2)CC1	104	-10	0	1	0
COc1ccc2nc(SCc3nc(N)nc(Nc4ccccc4)n3)[nH]c2c1	84	6	40*	2	5
CC(C)OC(=O)CSc1nc(N)c(C#N)c(-c2cccs2)c1C#N	85	-10	44*	0	0
COc1cc2[nH]c(=O)n(CCCCCC(=O)N3CCN(c4ccccc4)CC3)c(=O)c2cc1OC	131	-11	8	0	2
O=C(CN1C(=O)CSC1=O)Nc1ccccc1N1CCOCC1	120	8	8	10*	-4
COCCOC(=O)c1c(C)oc2ccc(OC(=O)c3c(OC)cccc3OC)cc12	81	-6	-5	0	2
Cc1[nH]nc2c1C(c1ccc(F)cc1)C1=C(CC(C)(C)CC1=O)N2 (configuration not stated)	67	-12	-6	0	-2
COc1cccc(CNCCOCCO)c1OC	118	2	-4	1	-3
CCC(Oc1ccccc1)C(=O)Nc1ccccn1 (configuration not stated)	72	-23	-6	0	-3
CCn1c(=S)sc2c(=O)n(-c3ccccc3)c(SCC(=O)NCc3ccco3)nc21	101	22	-2	0	-1
CCC(CC)C(=O)Nc1cc(=O)n(C)c(=O)n1C	84	12	9	0	36*
Clc1cccc(Cl)c1COc1ccccn1	121	-2	0	0	-1
Cc1ccsc1C(=O)Nc1nnc(-c2ccco2)o1	89	6	-11	0	-2
CC(C)n1c(=N)c(C(=O)NCCc2ccccc2)cc2c(=O)n3ccccc3nc21	89	-69	-13	13*	52*
COc1ccc(N2CCN(c3nc(NCCc4ccc(OC)c(OC)c4)nc(OC)n3)CC2)cc1	74	46*	21	0	5
COc1cccc(C2=CC(c3cccc(OC)c3OC)n3nnnc3N2)c1 (configuration not stated)	39	24	10	0	-2
CN(C)CCCN1c2ccccc2CCc2ccc(Cl)cc21	94	/	5	10*	-1
COc1ccc2c(-c3ccccc3)cc3nnnn3c2c1	75	-3	30*	0	-1
CN(C)CCCN1c2ccccc2Sc2ccccc21	71	/	-9	4	-1
O=C(CCN1C(=O)c2ccccc2C1=O)N1CCC(c2ccccc2)C1 (configuration not stated)	66	-6	-5	1	32*
